Most compounds without a hit are left out; they make up all but 3% or so of the library.
SNCA expr inhib = Primary qHTS assay for inhibitors of alpha-synuclein gene (SNCA) expression. 0.17% of 140,000 active. Potency, µM (titrated, usually from 57.2 µM), usual class: inhibitors. HEK-293 SNCA-luciferase knock-in, luminescence, 24 h; also: nearly all actives have a fitted effect of over 45% in size
IP6K1 inh = Primary qHTS assay for small molecule inhibitors of Inositol hexaphosphate kinase 1 (IP6K1); IP6K1 kinase, ADP-Glo luminescence, 2 h; stronger effect = lower value; activity change, % (series mostly up to about 58 µM); 0.81% of 140,000 active; AID 1645851, 2021; in the data active = activity change below about -25%
Target sequence (Q92551 whole entry, looked up): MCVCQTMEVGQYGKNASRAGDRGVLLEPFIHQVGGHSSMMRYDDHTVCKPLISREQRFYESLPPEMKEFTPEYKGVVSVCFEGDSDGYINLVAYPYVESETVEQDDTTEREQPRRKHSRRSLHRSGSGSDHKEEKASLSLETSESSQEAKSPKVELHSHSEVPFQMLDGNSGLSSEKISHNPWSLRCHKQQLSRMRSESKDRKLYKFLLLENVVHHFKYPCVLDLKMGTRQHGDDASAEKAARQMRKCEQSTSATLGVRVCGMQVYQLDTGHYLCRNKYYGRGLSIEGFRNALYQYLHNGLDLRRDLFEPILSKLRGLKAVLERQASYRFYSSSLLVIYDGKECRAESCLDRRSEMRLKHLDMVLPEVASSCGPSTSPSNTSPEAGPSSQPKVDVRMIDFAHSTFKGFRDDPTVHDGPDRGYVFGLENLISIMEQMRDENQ
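ADP-Glo luminescence measures ADP made by human IP6K1 during a 2 h RT reaction with ATP/IP6 (mix at 1.3 mM/130 uM); top library doses 57.5 and 19.1 uM final.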
SNCA viab count = GF-AFC viability counterscreen for inhibitors of alpha-synuclein gene (SNCA) expression; Potency, µM (series often up to 57.1 µM), actives largely listed as cytotoxic; HEK-293-SNCA-luc viability, GF-AFC fluorescence, 24 h; 0.12% of 150,000 active; also: nearly all actives have a fitted effect of over 30% in size
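HEK-293-SNCA-luc cells (1500/well) plated 24 h, then exposed 24 h to a dilution series; GF-AFC added 30 min at 37C, fluorescence 405/540 nm; normalised to medium-only and DMSO wells, Hill fit.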
KDM5B inh = Primary screen for KDM5B Histone Demethylases FDH-coupled qHTS | Lysine-specific demethylase 5B (Homo sapiens), Q9UGL1 | KDM5B demethylase, FDH-coupled NADH fluorescence (FDH is formaldehyde dehydrogenase) | Potency, µM (doses to about 57.7 µM), usual class: inhibitors | 2.6% of 220,000 active | AID 1347165, 2019; also: nearly all actives have a fitted effect of over 70% in size
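Coupled FDH/NAD⁺ fluorescence readout. KDM5BΔAP 200 nM final; compound titration, 10 min RT preincubation; substrate mix 12.5 µM H3K4me3, 25 µM 2-OG, 50 µM Fe(II), 100 µM ascorbate, 0.25 mM NAD⁺, 0.25 U/mL FDH; ΔRFU over 30 min.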
Large screens that a line does not name were inactive. Unless noted, calls follow the shape of the dose curve; as a rule, active = well fitted curve in the direction sought with a large enough effect; inconclusive = small, poorly fitted or top-dose-only effect, or another doubt; inactive = no such curve, though single readings can be large; an effect the other way counts as inactive or inconclusive.

COCC(=O)NC1CCCN(c2ccc3nnc(-c4ccccc4)n3n2)C1 (stereo unspecified)	none (no result: SNCA expr inhib, SNCA viab count, KDM5B inh)
COc1ccc(-c2nc(-c3nnn4c3COC(c3ccccc3Cl)C4)no2)cc1F (stereo unspecified)	SNCA viab count inconclusive, KDM5B inh 13µM
Cc1cccc(CN(C(=O)c2ccco2)c2ccc(CC(=O)N(C)Cc3ccccc3)cc2)c1	KDM5B inh 28µM
CCC1CN(c2ccc(-c3nc(-c4ccc(OC)cc4)no3)cn2)CCN1C (stereo unspecified)	KDM5B inh inconclusive
O=C(NCc1nnc2ccc(-c3ccc(Cl)cc3)nn12)C1(c2ccccc2)CC1	KDM5B inh 20µM
O=C(COCC1CCCO1)N1CCc2onc(-c3ccc4c(c3)OCO4)c2C1 (stereo unspecified)	KDM5B inh 22µM
Cn1c(Cn2cncn2)nnc1C1CCN(Cc2ccc3ccccc3n2)CC1	KDM5B inh inconclusive
COc1cccc([S+](=O)([O-])NC2CCN(c3ccc4nnc(C)n4n3)CC2)c1	none (no result: SNCA expr inhib, SNCA viab count, KDM5B inh)
OCCOCCn1cnc(-c2ccccc2)c1-c1ccc(-n2cccn2)cc1	SNCA viab count inconclusive, KDM5B inh 31.6µM
COc1cc(Cl)ccc1C(=O)N[C@@H]1CN(c2ncccn2)C[C@H]1CN(C)C	KDM5B inh 28.2µM
CCNc1cc(N2CCC(CCC(=O)O)CC2)ncn1	SNCA expr inhib 1.26µM
Cc1ccc(-c2cc(C(=O)NCc3ccc(C(F)(F)F)cc3)c3cnn(C)c3n2)c(C)c1	SNCA expr inhib inconclusive (no result: KDM5B inh)
Cc1cccc(CNC(=O)Cc2ccc(N(Cc3ccc(F)cc3)C(=O)c3ccco3)cc2)c1	KDM5B inh inconclusive
CNC(=O)c1cc(-c2ccccc2)cc2c1OCCN2Cc1cccnc1	SNCA viab count inconclusive, KDM5B inh 32µM
COc1ccccc1-c1cccc(CN2CCC(N[S+](=O)([O-])c3c(C)noc3C)CC2)c1	none (no result: KDM5B inh)
O=C(NCCc1ccc(Cl)cc1)c1nc2cccnc2n(Cc2ccccc2)c1=O	none (no result: KDM5B inh)
COc1ccccc1Nc1ccnc(N2CCCC(C(=O)NCCCc3ccccc3)C2)n1 (stereo unspecified)	none (no result: KDM5B inh)
Cc1nn(-c2ccccc2)c2c1C(C)N(C1CCN(C(=O)c3ccccc3Cl)C1)C2=O (stereo unspecified)	none (no result: SNCA expr inhib, SNCA viab count, KDM5B inh)
CCc1noc(-c2cccn3c(CNC(=O)Cc4ccc(C)cc4)nnc23)n1	KDM5B inh 25.1µM
COc1ccc(-c2ccc3nnc(CNC(=O)CNC(=O)c4ccccc4)n3n2)cc1	KDM5B inh 28.2µM
O=C1CCN(C[C@@H](O)COCc2ccccc2)c2ccc(F)cc2CN1CC1CC1	none (no result: SNCA expr inhib, SNCA viab count, KDM5B inh)
Cc1noc(-c2cccn3c(CNC(=O)c4ccccc4C)nnc23)n1	KDM5B inh 28µM
O=C(O)CCn1ncc2cc(OCC3CCN(c4ncc(F)cn4)CC3)ccc21	SNCA expr inhib inconclusive, KDM5B inh 35µM
CSc1ccc(NC(=O)N2CCc3nc4cc(-c5ccccc5)[nH]n4c(=O)c3C2)cc1	SNCA expr inhib inconclusive, KDM5B inh 25.1µM
COc1ccc(CN2CCn3c(nn(-c4ccc(F)cc4F)c3=O)C2)cc1	KDM5B inh 22.4µM
Cn1ncc2c(C(=O)NC3CC3)cc(-c3cccc(F)c3)nc21	none (no result: SNCA expr inhib, SNCA viab count, KDM5B inh)
c1ccc(-c2noc(-c3ccn4c(CN5CCc6ccccc6C5)nnc4c3)n2)cc1	KDM5B inh 32µM
CO[C@H]1C(=O)N(C2CCN(C(=O)c3nccc4ccccc34)CC2)[C@H]1c1ccncc1	none (no result: KDM5B inh)
COc1cc(F)ccc1-c1ccnc2ncnn12	KDM5B inh 25.1µM
O=C(CCc1cn2ccccc2n1)N[C@H]1[C@@H]2CCO[C@@H]2[C@@H]1C1CCCC1	KDM5B inh 28.2µM
CCc1noc([C@@H]2CC(F)(F)CN2C(=O)c2ccoc2C)n1	none
O=C1CCN(CC(O)Cc2ccccc2)c2ccccc2CN1CC1CC1 (stereo unspecified)	none (no result: SNCA expr inhib, SNCA viab count, KDM5B inh)
COCC(=O)N1CC(N2C(=O)c3c(c(C)nn3-c3ccccc3)C2C2CC2)C1 (stereo unspecified)	none (no result: SNCA expr inhib, SNCA viab count, KDM5B inh)
CC(C)C[C@H](NC(=O)[C@H](Cc1ccccc1)NC(=O)c1cnccn1)B(O)O	SNCA expr inhib 0.048µM, SNCA viab count inconclusive (no result: KDM5B inh)
O=C(CCNc1c(-c2ccc(F)cc2)nc2cnccn12)NC1CCCC1	SNCA viab count inconclusive, KDM5B inh 28µM
CC(C)NC(=O)c1nc(-c2cccnc2)c2cnccn12	KDM5B inh 35µM
COc1ccc2cc(C(=O)N3CCN(C)CC3)[nH]c2c1	none (no result: SNCA expr inhib, IP6K1 inh, SNCA viab count)
CCOC(=O)N1CCC(NC(=O)c2cc3ccc(OC)cc3[nH]2)CC1	none (no result: SNCA expr inhib, IP6K1 inh, SNCA viab count)
CC1=C[C@@H](CNC(=O)c2ccccn2)[C@H](C(C)C)C[C@H]1CC(=O)N1CCCC1	SNCA expr inhib inconclusive, SNCA viab count inconclusive
Cc1cc2c(cc1C(=O)N[C@H](c1ccccn1)C1CC(O)C1)OCCO2 (stereo partly specified)	none
COCCNC(=O)C[C@@H]1C[C@@H](C(C)C)[C@H](CNC(=O)C2CC2)C=C1C	KDM5B inh 35µM
CC(=O)N1CCC(N2CC[C@H](c3nc4ccccc4s3)C2)CC1	KDM5B inh 31.6µM
O=C(c1ccc(N2CC3CC(C2)[C@H]2CCCC(=O)N2C3)nc1)N1CCN(c2ncccn2)CC1 (stereo partly specified)	KDM5B inh inconclusive
CCCCCNC(=O)c1cc(-c2ccc(C(F)(F)F)cc2)nc2c1cnn2C	none (no result: SNCA expr inhib, SNCA viab count, KDM5B inh)
CC1=C[C@@H](CC#N)[C@H](C(C)C)C[C@H]1CC(=O)N1CCN(c2cnccn2)CC1	SNCA expr inhib inconclusive, KDM5B inh 35µM
Cc1nn2c(c1-c1ccccc1N1CCCC1)N(C(=O)COc1ccccc1)CCC2	SNCA expr inhib inconclusive, SNCA viab count inconclusive, KDM5B inh 20µM
Cc1ccc(C#N)c(N2CCC(c3nnc(Cn4cncn4)n3C)CC2)n1	KDM5B inh 28.2µM
CN(C)Cc1cccc(-c2cc3c(ccn3Cc3ccncc3)c(N3CCOCC3)n2)c1	KDM5B inh 39.8µM
CN(c1cc(=O)c2ccnc(-c3cccc(CO)c3)c2o1)C1CCOCC1	KDM5B inh 40µM
Cc1ccccc1C(=O)NC1CCN(c2ccc3nnc(-c4ccccc4)n3n2)CC1	none (no result: SNCA expr inhib, SNCA viab count, KDM5B inh)
O=C1NCc2ccccc2CC12CCN(C/C=C/c1ccccc1)CC2	KDM5B inh inconclusive
O=C(NC1CCN(Cc2ccc(-c3ccsc3)cc2)C1)c1ccccc1Cl (stereo unspecified)	SNCA expr inhib inconclusive (no result: KDM5B inh)
CNC(=O)CN(Cc1cccs1)[C@@H]1C[C@@H]2CO[C@H](C(C)C)C[C@@H]2C1	none (no result: SNCA expr inhib, SNCA viab count, KDM5B inh)
O=C(c1cccnc1)N1C[C@@H]2OCC(=O)N(Cc3ccccn3)[C@@H]2C1	none
COc1ccc(C2Cn3nnc(-c4noc(-c5ccccc5Cl)n4)c3CO2)cc1 (stereo unspecified)	none
